This note sets out measurements from PubChem BioAssay (NCATS).

Assay [1] can be described thus: qHTS profiling of the MIPE4 collection as inhibitors of Plasmodium falciparum (3D7) proliferation (AID 743344).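 Note: scaled between DMSO vehicle wells and 0.29 µM artemisinin as full inhibition.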 The note with it: P. falciparum 3D7 in erythrocytes, SYBR Green DNA fluorescence, 72 h; at 28.5 µM unless noted. An outline of the steps: (§1)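 Erythrocytes infected with P. falciparum (0.3% parasitemia, 2.5% hematocrit) incubated with compounds 72 h at 37 C, 5% CO2. Lysis with saponin/Triton buffer containing SYBR Green I, overnight at room temperature in the dark; DNA fluorescence (485/535 nm) normalised to 0.29 uM artemisinin and DMSO.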

Assay [2] can be described thus: qHTS profiling of the MIPE4 collection as inhibitors of Plasmodium falciparum (DD2) proliferation (AID 743345). As to conditions: P. falciparum Dd2 in erythrocytes, SYBR Green DNA, 72 h; at 28.5 µM unless noted. An outline of the steps:
as §1
For orientation: In qHTS, concentration-response curves come from the screen itself.

The nature of assay [3]: qHTS profiling of the MIPE4 collection as inhibitors of Plasmodium falciparum (DD2) proliferation (Rep 2) (AID 743346). The note with it: P. falciparum Dd2 in erythrocytes, SYBR Green DNA, 72 h; at 28.5 µM unless noted. An outline of the steps: as §1
Assay [4] is described as follows: qHTS profiling of the MIPE4 collection as inhibitors of Plasmodium falciparum (HB3) proliferation (AID 743347).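 Note: plate controls were DMSO vehicle wells for no effect and artemisinin wells for full effect.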 The note with it: P. falciparum HB3 in erythrocytes, SYBR Green DNA, 72 h; at 28.5 µM unless noted. An outline of the steps:
as §1

A short description of assay [5]: High-throughput drug toxicity screening in the BPDCN cell line Gen2.2 (AID 1224824).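 Note: cells exposed to compounds for 48 h before reading.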 As to conditions: Gen2.2 BPDCN cells; at 45.8 µM (top of the series) unless noted. The method in brief:
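Readout is ATP luminescence from Gen2.2 cells after two days of drug exposure in serum-containing medium at 37 °C. Values express percent activity, with vehicle defining full signal and 9.2 uM bortezomib defining zero.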

Assay [6] can be described thus: High-throughput drug toxicity screening in the BPDCN cell line Cal-1 (AID 1224825). The note with it: Cal-1 BPDCN cell viability, qHTS; at 45.8 µM (top of the series) unless noted. The method in brief: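 Cal-1 cells, 500 per well in phenol-red-free RPMI with 10% FBS, exposed to compounds for 48 hours at 37C, 5% CO2. Viability read by CellTiter-Glo luminescence; percent activity normalized to DMSO (100%) and 9.2 uM bortezomib final (0%).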

Assay [7] is described as follows: qHTS assay for measurement of the activity of small molecule inhibitors on Zika virus induced Caspase-3 activity in human iPSC derived neural progenitor cells (hNPCs) (AID 1224857; active = well fitted inhibition curve with a large enough effect; note: % of control where 0% means no effect; nearly all actives have a fitted effect of over 65% in size). An outline of the steps: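 In medium with heparin 2 ug/ml and cyclopamine 2 uM, hNPCs (350 cells/well) received compound for one hour and then Zika virus at 2 FFU/cell; caspase activity was measured by Caspase-Glo 3/7 luminescence 6 h post-infection.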

Assay [8] can be described thus: qHTS assay for measurement of the activity of small molecule inhibitors on Zika virus induced Caspase-3 activity in human astrocytoma cells (AID 1224859; active = well fitted inhibition curve with a large enough effect;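 note: plate controls were ZIKV-infected untreated cells for no effect and uninfected cells for full effect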). An outline of the steps:
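A cell-based luminescent caspase-3/7 assay used SNB-19 cells infected with ZIKV (2 FFU/cell) for 6 h following 1 h compound pretreatment.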

Assay [9] is described as follows: qHTS Screen of the MIPE 4.0 Collection Against Ewings Sarcoma (RDES) (AID 1259252; active = well fitted inhibition curve with a large enough effect; note: nearly all actives have a fitted effect of over 35% in size; note: potency is the fitted concentration of half-maximal effect). An outline of the steps: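 Log-phase cells in RPMI with 5% FBS attached for 4 h, then received compounds as a titration for 48 h at 37C, 5% CO2. Viability was read by CellTiter-Glo luminescence and normalized to DMSO and no-cell wells.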

Results filed as inconclusive are left out. Calls of active or inactive are those of the source. Unless noted, the rule behind the calls is not given here.

Regarding `C[C@@H]1[C@H](O)[C@@H](C)C=CC=CC=CC=CC=CC=CC=C[C@H](O[C@@H]2O[C@H](C)[C@H](O)[C@H](N)[C@@H]2O)C[C@@H]2O[C@](O)(C[C@@H](O)C[C@@H](O)[C@H](O)CC[C@@H](O)C[C@@H](O)CC(=O)O[C@H]1C)C[C@H](O)[C@@H]2C(=O)O`, the parasite growth, % of DMSO control in [1] turned out to be 16.7%. In assay [2], this compound had a parasite growth remaining, % of DMSO control (lower = more inhibition) of 9.78%. In assay [3], the parasite growth, % of control (lower = inhibition) stood at 7.41%. Further, in [4], the growth, % of control came out at 29.7%. Moreover, in assay [5], the cell viability, % of control (lower = more cytotoxic) was determined as 485%. In [6], the viability (% of control) was determined as 4.45%. Besides, the Potency entry in assay [7] and in [8] was “inactive” each time. For the same compound, in assay [9], the Potency is 0.105 µM (active).
In turn, `COc1cc2nccc(Oc3ccc(NC(=O)Nc4ccc(F)cc4F)c(F)c3)c2cc1OC` returned a parasite growth, % of DMSO control in [1] of 17.2%. In addition, the parasite growth remaining, % of DMSO control (lower = more inhibition) in [2] was found to be 36.3%. Moreover, the parasite growth, % of control (lower = inhibition) in assay [3] was 46.4%. For the same compound, the growth, % of control in assay [4] came to 9.7%. Moreover, in assay [5], the cell viability, % of control (lower = more cytotoxic) is 205%. In addition, in assay [6], the viability (% of control) stood at 86.2%. Further, the Potency entry in [7] and in assay [8] was “inactive” throughout. The Potency in assay [9] is 14.8 µM (active).
In assay [1], `Fc1ccc(CNc2ncnc3ccc(F)cc23)cc1` registered a parasite growth, % of DMSO control of 300%. In addition, the parasite growth remaining, % of DMSO control (lower = more inhibition) in assay [2] came to 90.6%. The parasite growth, % of control (lower = inhibition) in [3] came out at 117%. The compound also came in with a growth, % of control in assay [4] of 630%. Also, the cell viability, % of control (lower = more cytotoxic) in assay [5] stood at 91.2%. In assay [6], the viability (% of control) was determined as 93.2%. The Potency result in [7] and in assay [8] was “inactive” in each case. Further, the Potency in assay [9] was 13.2 µM (active).
In turn, `N#CC(c1ccnc(NCCc2cccnc2)n1)c1nc2ccccc2s1` (stereo not given) returned a parasite growth, % of DMSO control in assay [1] of 4.46%. The parasite growth remaining, % of DMSO control (lower = more inhibition) in [2] worked out at 18.6%. Moreover, the parasite growth, % of control (lower = inhibition) in assay [3] is 15.5%. In addition, the growth, % of control in [4] was 7.28%. In [5], the cell viability, % of control (lower = more cytotoxic) is 9.41%. In addition, in [6], the viability (% of control) is 3.4%. Also, the Potency result in [7] and in assay [8] was “inactive” throughout. In addition, in assay [9], the Potency was 23.5 µM (active).
Compound `Cc1ccccc1C(C(=O)NC1CCCCC1)N(C(=O)CNc1ccc(C#N)cc1)c1cccc(F)c1` (stereo not given) came in with a parasite growth, % of DMSO control in [1] of 145%. The compound further showed a parasite growth remaining, % of DMSO control (lower = more inhibition) in assay [2] of 93.3%. In addition, in assay [3], the parasite growth, % of control (lower = inhibition) amounted to 75.5%. The growth, % of control in assay [4] came out at 530%. Further, the cell viability, % of control (lower = more cytotoxic) in assay [5] amounted to 161%. Besides, in assay [6], the viability (% of control) came out at 128%. Also, the Potency result in [7], in assay [8] and in assay [9] was “inactive” each time.
For `CNC(=O)c1c(-c2ccc(F)cc2)oc2cc(N(CCO)S(C)(=O)=O)c(C3CC3)cc12`, the parasite growth, % of DMSO control in [1] stood at 4.82%. The parasite growth remaining, % of DMSO control (lower = more inhibition) in assay [2] is 10.4%. Besides, the parasite growth, % of control (lower = inhibition) in assay [3] stood at 14.1%. In assay [4], this compound showed a growth, % of control of 4.16%. For the same compound, the cell viability, % of control (lower = more cytotoxic) in [5] amounted to 64.5%. Also, the viability (% of control) in assay [6] is 8.15%. Moreover, the Potency result in assay [7] and in assay [8] was “inactive” each time. Moreover, the Potency in assay [9] is 18.7 µM (active).
Consider `CN(C)CCOc1ccc(-c2nc(-c3ccc4c(c3)CCC4=NO)c(-c3ccncc3)[nH]2)cc1`, for which, in [1], the parasite growth, % of DMSO control was determined as 4.92%. The compound further had a parasite growth remaining, % of DMSO control (lower = more inhibition) in assay [2] of 6.01%. Also, the parasite growth, % of control (lower = inhibition) in assay [3] is 6.72%. For the same compound, the growth, % of control in assay [4] stood at 2.95%. The cell viability, % of control (lower = more cytotoxic) in assay [5] was 7.29%. For the same compound, the viability (% of control) in [6] came out at 36.1%. Moreover, the Potency result in assay [7] and in [8] was “inactive” each time. The Potency in assay [9] was 33.2 µM (active).
Consider `N#CC(=C1Nc2ccccc2S1)c1ccnc(OCc2ccc(CN3CCOCC3)cc2)n1`, for which, in assay [1], the parasite growth, % of DMSO control came to 14.1%. Further, the parasite growth remaining, % of DMSO control (lower = more inhibition) in assay [2] amounted to 57.9%. The parasite growth, % of control (lower = inhibition) in assay [3] was 35.2%. This compound also gave a growth, % of control in assay [4] of 10.8%. Besides, the cell viability, % of control (lower = more cytotoxic) in assay [5] came to 5.77%. For the same compound, in [6], the viability (% of control) worked out at 2.57%. Further, the Potency entry in [7] and in assay [8] was “inactive” throughout. Further, the Potency in [9] was 7.43 µM (active).
`C=C1[C@H](n2cnc3c(=O)[nH]c(N)nc32)C[C@H](O)[C@H]1CO` returned a parasite growth, % of DMSO control in assay [1] of 53.5%. The compound also had a parasite growth remaining, % of DMSO control (lower = more inhibition) in [2] of 88%. In [3], the parasite growth, % of control (lower = inhibition) came out at 34.7%. Moreover, the growth, % of control in assay [4] was determined as 42.8%. Further, in assay [5], the cell viability, % of control (lower = more cytotoxic) came out at 147%. Further, the viability (% of control) in [6] was 8.7%. Moreover, the Potency result in assay [7] and in [8] was “inactive” each time. Also, in assay [9], the Potency was 9.35 µM (active).
Regarding `CC1C(=O)OC2C(O)C34C5CC(C(C)(C)C)C36C(OC(=O)C6O)OC4(C(=O)O5)C12O` (stereo not given), the parasite growth, % of DMSO control in assay [1] is 93.4%. Further, the parasite growth remaining, % of DMSO control (lower = more inhibition) in assay [2] came out at 94.5%. For the same compound, the parasite growth, % of control (lower = inhibition) in assay [3] was found to be 85.6%. This compound yielded a growth, % of control in assay [4] of 83.4%. In addition, in [5], the cell viability, % of control (lower = more cytotoxic) came to 158%. Moreover, the viability (% of control) in assay [6] came out at 16.8%. For the same compound, the Potency entry in assay [7] and in assay [8] was “inactive” in each case. The Potency in [9] was 13.2 µM (active).
